Laboratory results reported in PubChem BioAssay AID1865 (National Center for Advancing Translational Sciences (NCATS), 2009).
Among all 280,000 compounds or so, about 540 (0.19%) were called active. Roughly 2% stayed inconclusive and do not appear here. Calls follow the shape of the dose curve; as a rule, active = well fitted activation curve with a large enough effect; inconclusive = small, poorly fitted or top-dose-only effect; inactive = flat fitted curve, though single readings scatter. The list comes from a sample in which actives are over-represented; it also holds similar structures and randomly drawn compounds.

Assay: Quantitative High-Throughput Screen for Regulators of Epigenetic Control; also: nearly all actives have a fitted effect of over 60% in size; as to GFP activation: % of control where 0% means no effect
Conditions: murine LDR cells, GFP reporter derepression, 30 h; series mostly up to 53.9 µM; GFP activation: at the top concentration
How it was run: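 Reporter derepression read as number of fluorescent GFP-positive objects, 20-120 um in size, counted by laser-scanning cytometer. Mouse LDR line with an epigenetically silenced CMV-GFP locus; compound incubation 30 h, 37 C.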
Potency is read from the fitted curve at half-maximal effect.

| SMILES | GFP activation | Potency |
| --- | --- | --- |
| COCCCNC(=O)c1ccc(NC(=O)c2nsc3ccccc23)cc1 | 2.2% (inactive) |  |
| Cc1nn(C)cc1N1C(=O)c2cccc3c(N)ccc(c23)C1=O | 2.11% (inactive) |  |
| CN1CCN(c2oc(-c3ccc(COc4ccc(Cl)cc4)o3)nc2C#N)CC1 | 0% (inactive) |  |
| COc1ccc(CNc2nc(-c3ccc(Cl)cc3)nn2S(=O)(=O)c2ccc(C)cc2)cc1 | 2.76% (inactive) |  |
| CCC(Sc1nc2n[nH]c(C)c2c(=N)n1-c1ccccc1Cl)C(=O)N(CC)CC (configuration not stated) | 0% (inactive) |  |
| CC(C)(C)c1ccc(S(=O)(=O)N2CCN(C(=O)c3cc(-c4ccc(Br)cc4)n[nH]3)CC2)cc1 | 0% (inactive) |  |
| O=C(Nc1ccncc1)c1cc(-c2ccccn2)nc2ccc(Br)cc12 | 1.14% (inactive) |  |
| O=C(NCc1ccccc1Cl)c1cccn1-c1nnc(N2CCCCC2)s1 | 0.374% (inactive) |  |
| COc1ccc(OCCCn2c(C)nc3cc(C)c(C)cc32)cc1 | -0.78% (inactive) |  |
| COc1cccc(CNC(=O)C(=O)NCC(c2cccs2)S(=O)(=O)c2ccccc2)c1 (configuration not stated) | 4.17% (inactive) |  |
| CCOC(=O)c1c(C)[nH]c(CCC(=O)NCCCN2CCN(c3cc(C)ccc3C)CC2)c1C | -0.109% (inactive) |  |
| COc1ccc(C(=O)Nc2cccc(C(=O)OCc3cc(=O)n4c5c(sc4n3)CCCC5)c2)cc1 | 3.53% (inactive) |  |
| Cc1ccc(NC(=O)c2ccc(CN3CC(=O)N4CCCCC4C3=O)cc2)c(Cl)c1 (configuration not stated) | -1.23% (inactive) |  |
| CCCN(CCC)C(=O)Cn1c(=O)n(-c2ccc(Cl)cc2)c(=O)c2c3c(sc21)CCCCC3 | -0.0516% (inactive) |  |
| COc1ccc(NC(=O)c2ccc3nc(CCc4ccccc4)oc3c2)c(OC)c1 | 1.69% (inactive) |  |
| Cc1cs/c(=N\N=C\c2ccc(O)cc2)n1Cc1ccco1 | -1.92% (inactive) |  |
| Cc1c(Cl)cccc1NC(=O)Cn1cc(C(=O)c2cccs2)c2ccccc21 | 2.88% (inactive) |  |
| CCN1/C(=C/c2ccc3ccc(C)cc3[n+]2CC)Sc2ccccc21 |  | 1.12 µM (active) |
| CCS(=O)(=O)c1ncc(N(Cc2ccc(F)cc2)Cc2ccco2)c(C(=O)Nc2cc(C)ccc2C)n1 | -2.39% (inactive) |  |

| SMILES | GFP activation | Potency |
| --- | --- | --- |
| CCOC(=O)CNC(=O)c1cc2c(=O)n3cccc(C)c3nc2s1 | -0.885% (inactive) |  |
| CC(=O)Nc1ccc(/C=N/NC(=O)c2cccs2)cc1 | 1.14% (inactive) |  |
| CC(C)c1ccc(NC(=O)CN(C)S(=O)(=O)c2ccc3c(c2)c(=O)n(C)c(=O)n3C)cc1 | -1.11% (inactive) |  |
| CN(C)c1ccnc2sc(C(=O)c3ccccc3)c(N)c12 | -2.99% (inactive) |  |
| Cc1cccc(NC(=O)CSc2nnc(CNC(=O)c3cccc(C)c3)n2-c2ccccc2)c1 | 0% (inactive) |  |
| CCN1CCN(c2ncnc3c2cnn3-c2ccc(C)c(C)c2)CC1 | 0% (inactive) |  |
| NNC(=O)c1oc2nc(-c3ccccc3)cc(-c3ccco3)c2c1N | 0.0322% (inactive) |  |
| CCCCn1c(=O)c2oc3ccccc3c2n(CC(=O)Nc2ccccc2OC)c1=O | 2.82% (inactive) |  |
| COc1ccc(CCNC(=O)c2cn(C)c3ccc(S(=O)(=O)N(C)C4CCCCC4)cc3c2=O)cc1OC | 1.22% (inactive) |  |
| O=C(CN1C2=NCCN2c2ccccc21)c1cccs1 | 0% (inactive) |  |
| CC(C)c1ccc2oc(-c3cc(NC(=O)c4cccs4)ccc3Cl)nc2c1 | -1.08% (inactive) |  |
| Cc1ccccc1-n1nnc2c(=O)oc3ccccc3c21 |  | 15.8 µM (active) |
| Cc1ccc(-c2cc(C(=O)N/N=C/C=C/c3ccco3)c3ccccc3n2)cc1C | 2.16% (inactive) |  |
| COc1ccc(Cn2c(C(=O)O)c(CNCc3cccc(OC)c3)c3ccc(C)cc32)cc1 | 0% (inactive) |  |
| O=C(/C=C/c1ccccc1)Nc1cc(-c2nc3cc(Cl)ccc3o2)ccc1Cl | 1.08% (inactive) |  |
| COc1ccc(-n2nnc(-c3nsc(NC(=O)c4ccc(C)c(C)c4)n3)c2C)cc1Cl | -3.18% (inactive) |  |
| Clc1cccc(N=C2NN=C(c3ccc4c(c3)OCCO4)CS2)c1 | -7.25% (inactive) |  |
| CNC(=S)NNC(=O)c1oc2nc(-c3ccccc3)cc(-c3ccco3)c2c1N |  | 15.8 µM (active) |
